Inconclusive results are not listed. Calls of active or inactive are those of the source. How the source made its calls: active means hit-call score of the fitted dose curve at least 0.9, where 1 is the maximum; inconclusive means response in the unintended direction; inactive means score below 0.9.
The compounds below were run on rainbow trout Peroxisome Proliferator-activated Receptor gamma (PPARg), gene 110528708 (assay: ATG_rtPPARg_EcoTox2: Attagene TRANS-FACTORIAL EcoTox-2 HepG2 Assay for rainbow trout Peroxisome Proliferator-activated Receptor gamma (PPARg)).
Description: ATG_EcoTox2 is a cell-based, multiplexed assay created by modifying the existing Attagene TRANS-FACTORIAL system to include a panel of nuclear receptors from some or all the following species: human (Homo sapiens), african clawed frog (Xenopus laevis), rainbow trout (Oncorhynchus mykiss), japanese medaka (Oryzias latipes), and zebrafish (Danio rerio). The ECOTOX2-FACTORIAL format uses HepG2, a human liver cell line, with measurements taken at 24 hours after chemical dosing in a 24-well plate. ATG_rtPPARg_EcoTox2 is one of 29 assay components calculated in the ATG_EcoTox2 assay. It is designed to make measurements of mRNA induction, a form of inducible reporter, as detected with fluorescence intensity signals by Reverse transcription polymerase chain reaction (RT-PCR) and Capillary electrophoresis technology.The assay endpoint ATG_rtPPARg_EcoTox2 was analyzed in the positive analysis fitting direction relative to DMSO as the negative control and baseline of activity. Using a type of inducible reporter, measures of mRNA for gain-of-signal activity can be used to understand the reporter gene at the transcription factor-level as they relate to the gene PPARg. Furthermore, this assay endpoint can be referred to as a primary readout, because this assay has produced multiple assay endpoints where this one serves a reporter gene function. […]
Human liver HepG2 cells are transiently transfected with multiple reporter transcription units (MRTUs) in 6-well plates using FuGene 6 reagent (Roche; 3 ml FuGene/1 mg DNA). […] A major difference between the CIS and TRANS system is that in CIS activities of endogenous TFs are measured, whereas the TRANS assay evaluates changes in activities of exogenous, chimeric NR-Gal4 proteins. […] The fragments were purified using Qiaquick PCR columns (Qiagen), analyzed on an ABI 3130xL genetic analyzer (Applied Biosystems) with peak positions identified by using a set of X-rhodamine (ROX)-labeled MapMarker1000 molecular weight standards (BioVentures). […]

Row | Compound | outcome
1 | O=S(=O)(O)C(F)(F)C(F)(F)C(F)(F)C(F)(F)C(F)(F)C(F)(F)F | inactive
2 | O=C(O)C(F)(F)C(F)(F)C(F)(F)C(F)(F)C(F)(F)C(F)(F)C(F)(F)F | inactive
3 | CCCCOCN(C(=O)CCl)c1c(CC)cccc1CC | inactive

Source: PubChem BioAssay AID2284352 (EPA ToxCast)
